HSP90 refold inh = HSP90 refolding inhibition in rabbit reticulocyte lysate; luciferase refolding luminescence, 3 h; inhibition, % at 5.6 µM; 0.91% of 290,000 active;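 active = inhibition above the screen-wide mean plus 3 SD, computed separately per campaign, cut at about 16% in these data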;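 note: inhibitors lower the luminescence because luciferase stays unfolded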
TWEAK Fn14 block = TWEAK-Fn14 signaling inhibition; TWEAK-stimulated Fn14 reporter cells, luciferase luminescence, 8 h; inhibition, % at 10 µM; 2% of 360,000 active; in the data active = inhibition above about 50%
PPC-1+TRAIL kill = PPC-1 cancer cell killing with TRAIL present; PPC-1 cells + TRAIL, ATPLite viability luminescence; cell killing (% activity), % at 4 µM or 5 µM; 0.41% of 220,000 active;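 active = cell killing above 50% in the first pass at 4 µM, then a duplicate retest at 5 µM averaging 50% or more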
Platelet DG rel = modulates dense granule release in human platelets; human platelet-rich plasma, SFLLRN dense granule ATP release, luminescence; inhibition, %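 (compounds screened at 7.5 µM in platelet-rich plasma)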; 0.22% of 300,000 active;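 active = mean replicate score, as percent of positive control, at or above 50; inconclusive = mean below 50 but at least one replicate at or above 50; inactive = mean and every replicate below 50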
TROY signal inh = blocks TROY-dependent signaling in reporter cells. Q293 LMP1-TROYcd NF-kB luciferase reporter, 4 h. inhibition, % at 10 µM. 0.98% of 360,000 active. AID 1347056;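 active = compounds whose plate-normalised and pattern-corrected inhibition of the luciferase reporter signal at the single screening dose is 50% or more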
C8 TRAIL sens = caspase-8 TRAIL sensitization. NB7+C8 cells + TRAIL, ATPlite viability luminescence. inhibition (viability loss, TRAIL sensitization), % at 10 µM. 1% of 360,000 active;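 active = compounds causing at least 50% loss of cell viability in the single-dose screen, relative to plate controls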
PPC1 cytotox = kills PPC-1 cells; shares compounds with PPC-1+TRAIL kill; PPC-1 viability, ATPlite luminescence, overnight; cytotoxicity, % at 5 µM; 50% of 1,200 active;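 active = reconfirmed compounds whose average cytotoxicity reaches 50% or more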
HSP90 confirm = confirmation of HSP90 inhibitors | shares compounds with HSP90 refold inh | rabbit reticulocyte lysate, luciferase refolding luminescence, 3 h | inhibition, % at 5.9 µM | 64% of 2,300 active; in the data active = inhibition above about 18%
luciferase ctr = blocks native firefly luciferase in HSP90 counter-screen. shares compounds with HSP90 refold inh. purified native firefly luciferase, luminescence. inhibition, % at 5.9 µM. 48% of 2,300 active;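 active = inhibition above the mean inhibition of all tested sample wells plus 3 SD, cut at about 10% in these data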
Target sequence (P08659 whole entry, looked up): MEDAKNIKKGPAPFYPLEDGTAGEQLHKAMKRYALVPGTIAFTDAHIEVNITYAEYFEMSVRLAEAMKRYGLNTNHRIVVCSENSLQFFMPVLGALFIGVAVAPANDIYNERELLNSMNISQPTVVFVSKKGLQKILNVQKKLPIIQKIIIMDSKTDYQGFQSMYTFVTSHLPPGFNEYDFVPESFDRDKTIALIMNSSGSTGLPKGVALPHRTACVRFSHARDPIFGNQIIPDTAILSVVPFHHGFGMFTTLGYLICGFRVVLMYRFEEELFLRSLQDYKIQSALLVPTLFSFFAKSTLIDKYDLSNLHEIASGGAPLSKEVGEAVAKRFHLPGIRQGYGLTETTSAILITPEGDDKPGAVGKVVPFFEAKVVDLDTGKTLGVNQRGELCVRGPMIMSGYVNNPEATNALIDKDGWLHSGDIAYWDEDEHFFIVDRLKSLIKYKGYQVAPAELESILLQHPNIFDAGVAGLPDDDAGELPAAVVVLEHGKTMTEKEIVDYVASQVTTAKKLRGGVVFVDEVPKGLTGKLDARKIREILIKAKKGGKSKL
A number is an active result; . = inactive; ? = inconclusive; / = no result shown. An excerpt weighted towards active compounds, which were near 3.5% of everything screened.

SMILES	HSP90 refold inh	TWEAK Fn14 block	PPC-1+TRAIL kill	Platelet DG rel	TROY signal inh	C8 TRAIL sens	PPC1 cytotox	others
CN1CCN(C(=O)COc2ccc(-c3nc4ccccc4s3)cc2)CC1	47.7	52.1	91.8	.	.	91.7	91.2	HSP90 confirm=71.7;luciferase ctr=69.0
COc1ccc(OCCOc2cccc(C=C3C(=O)NC(=O)NC3=O)c2)cc1	24.9	/	/	.	/	/	/	HSP90 confirm=44.9;luciferase ctr=30.4
Cc1cc(C(=O)OC(C)C(=O)Nc2ccccc2)c(C)n1C1CC1 (stereo not given)	/	.	/	/	.	.	/
CC(C)[N+]12CCC(CC1)C(C(O)(c1ccccc1)c1ccccc1)C2 (stereo not given)	.	.	.	.	.	.	/
C[C@@H]1O[C@@H](O[C@H]2C[C@@H](O)[C@]3(CO)[C@H]4[C@H](O)C[C@]5(C)[C@@H](C6=CC(=O)OC6)CC[C@]5(O)[C@@H]4CC[C@]3(O)C2)[C@H](O)[C@H](O)[C@H]1O	.	84.9	73.8	.	.	.	75.5
COc1ccc(C=C2C(=O)NC(=S)NC2=O)cc1	/	.	/	/	.	.	/
Cc1cc(OCC(=O)N2C[C@H]3C[C@@H](C2)c2cccc(=O)n2C3)c2c(C)c(C)c(=O)oc2c1	.	.	/	.	.	.	/
C[C@H]1O[C@@H](O[C@H]2[C@@H](O)C[C@H](O[C@H]3[C@@H](O)C[C@H](O[C@H]4CC[C@@]5(C)[C@H](CC[C@@H]6[C@@H]5CC[C@]5(C)[C@@H](C7=CC(=O)OC7)CC[C@]65O)C4)O[C@@H]3C)O[C@@H]2C)C[C@H](O)[C@@H]1O	.	/	73.8	/	/	/	73.1
CCCCn1c(NS(=O)(=O)c2ccccc2)c(C(=O)OCC)c2nc3ccccc3nc21	18.1	79.8	.	.	69.3	.	/	HSP90 confirm=.;luciferase ctr=.
CCC(=NCc1cccnc1)c1c(O)n(-c2ccc(C)cc2)c(=O)[nH]c1=O	.	.	.	.	.	.	/
O=c1[nH]c2ccccc2n1C1CCN(C(c2ccccc2OC(F)(F)F)c2nnnn2-c2ccc3c(c2)OCCO3)CC1 (stereo not given)	/	76.3	/	/	.	.	/
COc1ccc(C(SCC(NC(=O)OCc2ccccc2)C(=O)O)c2ccc(OC)cc2)cc1 (stereo not given)	/	.	/	/	.	.	/
COc1ccc(-n2nc(C(=O)NCC(=O)N3CCC4(CC3)OCCO4)c3ccccc3c2=O)c(OC)c1	.	.	/	.	.	55.1	/
c1ccc(-c2cc(-c3ccccc3)[n+](-c3ccccc3)c(-c3ccccc3)c2)cc1	.	86.5	.	.	70.6	75.2	.
CC(C)(C)n1cc(C(=O)c2ccc3ccccc3c2O)cn1	49.2	88.2	.	.	82.9	50.3	/	HSP90 confirm=59.8;luciferase ctr=58.0
C/C=C(\C)C(=O)OC1C(C)=C2C(C1OC(=O)CCCCC)C(C)(OC(C)=O)CC(OC(=O)CCC)C1(O)C2OC(=O)C1(C)O (stereo not given)	/	/	56.6	.	/	/	54.4
O=C1NC(=O)C(C2CCCCCC2)C(=O)N1	/	.	/	/	.	.	/
CC(Cc1ccccc1)NC(=O)NC(C)Cc1ccccc1 (stereo not given)	.	.	.	.	.	.	/
CNCC(=O)c1ccccc1	/	.	/	.	.	.	/
COC(=O)C1=C(c2ccc(F)cc2OCc2ccccc2)C[C@@H]2CC[C@H]1N2C(=O)N1CCC(O)CC1	/	.	/	/	.	.	/
CC(=O)NC(C)Cc1ccccc1 (stereo not given)	.	80.9	.	.	/	.	/
CCOC(=O)[C@]12Cc3cc(OC)ccc3[C@H]1N(C(C)C)C(=O)c1cc(OC)ccc12	/	.	/	/	51.6	54.6	/
CCNC(=O)C1OC(n2cnc3c(N)ncnc32)C(O)C1O (stereo not given)	/	.	/	94.9	.	.	/
O=c1[nH]c(=S)[nH]c(O)c1N=Nc1ccc2c(c1)OCO2	.	.	.	.	.	.	/
CN(C)C(=O)Oc1ccc(OCc2nc3ccccc3[nH]2)cc1	27.3	68.4	.	?	.	68.3	/	HSP90 confirm=52.0;luciferase ctr=31.4
SMILES	HSP90 refold inh	TWEAK Fn14 block	PPC-1+TRAIL kill	Platelet DG rel	TROY signal inh	C8 TRAIL sens	PPC1 cytotox	others
COc1ccc(NC2(C#N)CCCCC2)cc1	.	.	.	.	.	.	/
CN[C@H]1C[C@H]2O[C@@](C)([C@H]1OC)n1c3ccccc3c3c4c(c5c6ccccc6n2c5c31)C(=O)NC4	.	/	66.5	.	/	/	69.5
COc1ccc(CCNC2CCCCC2)cc1	.	.	.	.	.	.	/
O=c1cccc2n1CC1CC2CN(c2nc(N3CCCCC3)nc(N3CCCCC3)n2)C1 (stereo not given)	.	.	.	.	.	.	/
Cn1ncnc2c(=O)n(C)c(=O)nc1-2	/	106.1	89.3	.	87.9	96.0	90.3
CN(C)c1ccc(-[n+]2c(-c3ccccc3)cc(-c3ccccc3)cc2-c2ccccc2)cc1	.	66.2	.	.	.	.	.
O=C1CN=C(c2cc([N+](=O)[O-])ccc2Cl)c2cc([N+](=O)[O-])ccc2N1	/	.	/	.	.	.	/
O=C(Cn1cnc2ccccc2c1=O)NCC(=O)N1CCC2(CC1)OCCO2	.	.	.	.	.	.	/
CCOC(=O)c1c(C)n(Cc2ccccc2)c2ccc(OCC(O)CN3C(=O)CNC3=O)cc12 (stereo not given)	.	.	.	.	.	.	.
O=c1c2ccccc2nc(/C=C/c2ccc([N+](=O)[O-])o2)n1-c1ccc(O)cc1	.	92.6	.	.	.	.	/
CCCCCCOc1ccc(CN2CCN(C)CC2)cc1	18.6	61.1	.	.	65.0	.	/	HSP90 confirm=38.9;luciferase ctr=24.8
O=c1[nH]c2ccccc2n1C1CCN(C(c2cc3ccccc3o2)c2nnnn2Cc2ccccc2)CC1 (stereo not given)	/	75.5	/	/	.	86.6	/
Cc1cc(C)[n+](CCCC[n+]2c(C)cc(C)cc2C)c(C)c1	/	.	/	.	.	.	/
COc1ccc(C[C@H]2NC[C@H](O)[C@H]2OC(C)=O)cc1	/	97.2	/	.	81.8	86.0	/
CCc1ccc(-n2c(O)c(C(C)=O)c(=O)[nH]c2=O)cc1 (tested in a mixture with another compound)	.	.	.	.	.	.	/
Cc1ccc(CN2C(=O)NC(=O)C3(Cc4c(nc5ccccn5c4=O)N4CCCCCC43)C2=O)cc1 (stereo not given)	.	.	.	.	86.8	.	/
O=c1[nH]c2c(c(=O)n1C1CCCCC1)CCC2	27.7	.	.	.	.	.	/	HSP90 confirm=.;luciferase ctr=.
C[C@H]1C[C@@H](C)C(=O)[C@@H]([C@H](O)CC2CC(=O)NC(=O)C2)C1	.	86.0	.	.	66.3	.	.
O=c1[nH]c(=S)[nH]c(O)c1N=Nc1ccc2c(c1)OCCO2	.	.	73.5	.	.	55.8	72.9

High-throughput results: PubChem BioAssay, several laboratories
